# Measurements: PubChem BioAssay (NCI)
# This is part of a sample that, as a whole, favours compounds with a hit. Of some 83,000 tested, about 20% had one in any assay.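 Cells were grown in 96-well plates and exposed to the test compound at a single concentration for 48 hours; results are reported as percent growth, with values below 10 considered active.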 A number with no mark means an inactive call. Calls of active or inactive are those of the source.
# What was measured:
# Test in all cases: NCI-60 one-dose screen, 48 h (100 = growth as untreated, 0 = no growth, -100 = all killed)
# Settings in all cases: 10 µM unless noted
# [1] = tested on: DU-145 prostate
# [2] = tested on: K-562 leukemia
# [3] = tested on: MALME-3M melanoma
# [4] = tested on: MDA-MB-231 breast
# [5] = tested on: RXF 393 renal
# [6] = tested on: SF-268 CNS
# [7] = tested on: SF-295 CNS
# [8] = tested on: SF-539 CNS
# [9] = tested on: UACC-257 melanoma
# [10] = tested on: M14 melanoma
# [11] = tested on: HCT-15 colon
# [12] = tested on: HT29 colon
# [13] = tested on: SNB-75 CNS
# [14] = tested on: SNB-19 CNS
# [15] = tested on: PC-3 prostate
# [16] = tested on: SK-MEL-5 melanoma
# [17] = tested on: UACC-62 melanoma
# [18] = tested on: SK-MEL-28 melanoma
# [19] = tested on: LOX IMVI melanoma
Compound,growth [1],growth [2],growth [3],growth [4],growth [5],growth [6] [%],growth [7],growth [8],growth [9],growth [10],growth [11],growth [12],growth [13],growth [14] [%],growth [15],growth [16],growth [17],growth [18],growth [19]
CCN1C(=O)N(CC)C2C1NN=c1s/c(=C\c3ccccc3)c(=O)n12 (configuration not stated),5.47% (active),8.79% (active),41.1%,2.86% (active),32%,54.8,5.04% (active),-12.5% (active),45.8%,8.9% (active),11%,3.09% (active),20.8%,27.1,23.9%,-9.58% (active),24.3%,60.6%,–
COc1ccc(-c2ccc(-c3ccc(C(=N)N)o3)o2)cc1,6.23% (active),-9.69% (active),57.1%,8.3% (active),25.1%,39.8,35.6%,23%,37.9%,35.1%,-7.49% (active),-9.08% (active),43.6%,15.5,25.5%,25.6%,-61.1% (active),71.1%,–
CCCN1C(=O)N(CCC)C2C1NC(=S)N2/N=C/C=C/c1ccccc1OC (configuration not stated),14.2%,12.6%,40.4%,23.9%,-29.8% (active),62.9,10.9%,-30.6% (active),60.5%,-0.388% (active),19.3%,2.43% (active),-17.4% (active),24.6,28.7%,26.9%,28.5%,50%,41%
CCCCCCCC/C=C\CCCCCCCCOc1ccc(CC(=O)NCC[N+]2(C)CCCC2)cc1,78.4%,41.6%,66%,59.8%,-45.3% (active),62.8,74.8%,65.4%,77.3%,71.4%,84.8%,18.4%,43.4%,38,9.45% (active),79.5%,50.3%,95.9%,72.8%
CN(C)CCCN(CCC1CCCCC1)CCC1CCCCC1,80.9%,26%,-79.4% (active),19.4%,70.8%,75.2,69.4%,49.6%,-65.3% (active),-97.2% (active),15%,7.47% (active),62.2%,86.7,46.9%,–,-78.5% (active),-97.8% (active),–
COc1cc2cc(Oc3ccc(NC(=O)Nc4ccc(F)c(C(F)(F)F)c4)cc3)c(C)nc2cc1OCCN1CCCCC1,-24.2% (active),-34.7% (active),-87.9% (active),27.6%,59.5%,76.6,72.8%,75.3%,-52.5% (active),-86.8% (active),-71.5% (active),-74% (active),92.7%,62.9,-76% (active),-89.3% (active),50.6%,-62.5% (active),-70.4% (active)
CC(C)(C)n1cc(-c2ccnc(NCCNS(=O)(=O)c3cccc4ccccc34)c2)c(-c2cccc(O)c2)n1,83.3%,15.4%,75.7%,81.9%,73.3%,81.4,92.5%,77.1%,81.1%,66.5%,20.9%,6.71% (active),37.9%,88,59%,45.1%,76.9%,83.4%,61.8%
O=C(Nc1cccc(Cn2c(=O)[nH]c3ccc(Oc4ncccn4)cc3c2=O)c1)c1cccc(Cl)c1,56.5%,27.1%,79.5%,72.6%,81.1%,55.6,45.5%,71.3%,44%,70%,61.3%,54.8%,82.2%,65.3,50.3%,11.4%,52.1%,78.8%,71.4%
Cn1cc(-c2nc(-c3c[nH]c4c(Cl)nccc34)cs2)c2ccccc21,92.6%,89.3%,113%,98.9%,90.4%,98.5,103%,90.5%,71.8%,97.2%,98.6%,83.5%,108%,94.5,–,91.2%,97.5%,108%,102%
O=C(c1ccccc1)[C@@H](c1ccccc1)[C@]1(O)C(=O)Nc2ccccc21,103%,102%,98.2%,88.4%,98.6%,84.9,95.8%,95.3%,96.8%,95.5%,100%,101%,83.7%,94.1,90.7%,92.1%,85.9%,96.2%,91.1%
O=C(Nc1ccc2[nH]ncc2c1)c1csc(Nc2ccccc2)n1,21.4%,20.7%,69%,58.5%,12.9%,56.6,22.6%,22.5%,77.2%,24.5%,16.9%,11.8%,36%,30.1,38.7%,12.3%,26.8%,64.1%,40.8%
CCCCCC(C)(O)C(C(=O)O)c1ccccc1 (configuration not stated),114%,121%,93.9%,102%,110%,107,103%,95.4%,102%,96.7%,106%,101%,94.5%,97.1,–,101%,103%,98.4%,102%
